Measured values reported in PubChem BioAssay (NCI).
Compounds without any hit were thinned out: in the full panel of roughly 79,000, 15% have a hit. A number with no mark means an inactive call. Calls of active or inactive are those of the source. No stated cut-off is given here; in the data, active means growth inhibition above about 70%; inactive means the rest.

Key:
[1] = NCI Yeast Anticancer Drug Screen. Data for the rad50 strain (AID 155);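 further: 0% = growth of vehicle-only cultures of the same strain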; settings: S. cerevisiae rad50 strain growth inhibition; at 50.0 µM; hits give high values
Method in brief: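 Cells are treated with compound, grown, and their growth is then scored against vehicle-only cultures of the same repair-deficient yeast strain.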

[2] = NCI Yeast Anticancer Drug Screen. Data for the mec2-1 strain (AID 157); settings: S. cerevisiae mec2-1 strain, at 50.0 µM, hits give high values
Method in brief: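 mec2-1 yeast strain, carrying an alteration in DNA damage repair or cell cycle control, was exposed to compounds; growth inhibition was measured relative to vehicle-treated controls.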

[3] = NCI Yeast Anticancer Drug Screen. Data for the sgs1 mgt1 strain (AID 161);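 further: 0% = growth of cultures given vehicle only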; settings: S. cerevisiae sgs1 mgt1 strain, at 50.0 µM, hits give high values
Method in brief: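 Percent growth inhibition was derived by comparing compound-exposed mutant yeast with vehicle-exposed cultures. The strain carries alterations in DNA damage repair.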

[4] = NCI Yeast Anticancer Drug Screen. Data for the cln2 rad14 strain (AID 165);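 further: 0% = growth equal to vehicle treated cultures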; settings: S. cerevisiae cln2 rad14 strain, at 50.0 µM, hits give high values
Method in brief: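 Yeast carrying cln2 and rad14 alterations (cell cycle control and DNA damage repair) were exposed to compounds. Growth inhibition was measured against vehicle-treated controls.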

[5] = NCI Yeast Anticancer Drug Screen. Data for the bub3 strain (AID 167); settings: S. cerevisiae bub3 mutant strain, at 50.0 µM, hits give high values
Method in brief: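 Part of a panel of yeast mutants defective in DNA damage repair or cell cycle regulation. Each strain is grown with compound, and inhibition is calculated relative to solvent-treated cultures.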

[6] = NCI Yeast Anticancer Drug Screen. Data for the mlh1 rad18 strain (AID 175); settings: S. cerevisiae mlh1 rad18 strain growth inhibition; at 50.0 µM; hits give high values
Method in brief: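 Growth inhibition of the yeast strain was measured after compound exposure and expressed relative to vehicle-treated controls. The strain carries defined defects in DNA damage repair.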

| SMILES | growth inhibition [1] | growth inhibition [2] | growth inhibition [3] | growth inhibition [4] | growth inhibition [5] | growth inhibition [6] |
| --- | --- | --- | --- | --- | --- | --- |
| CSC(=S)S(=O)(=O)C12CC3CC(CC(C3)C1)C2 | 90.5% (active) | 93.2% (active) | 89.5% (active) | 90% (active) | 86.5% (active) | 92.6% (active) |
| Cc1ccc(S(=O)(=O)c2ccc(C)cc2[N+](=O)[O-])cc1 | 21.8% | -7.5% | 18.5% | -4.95% | 45.7% | -9.75% |
| O=C(CC(O)(C(F)(F)F)C(F)(F)F)c1ccc(Br)cc1 | 4.35% | 19.6% | 5.45% | -8.25% | 14.1% | 49.4% |
| c1ccc(C2=NN(c3ccccc3)C3C4CCC(C4)C23)cc1 (centres undefined) | -5.6% | 8.15% | -6.2% | -49% | 13.8% | 12.1% |
| CCOC(=O)c1ccc(N=Cc2cccs2)cc1 | -1.9% | 28.4% | 17.1% | 9.5% | 0% | 17.4% |
| C=CC1(C(=O)O)CCC(C(C)(C)C)CC1 (centres undefined) | 42.9% | 42% | 31.6% | 36.1% | 21.6% | 13.3% |
| O=c1[nH]c2ccccc2c(O)c1-c1ccccc1 | 6.95% | 0.8% | -17% | -8.6% | -22.5% | 0.65% |
| CC(C)=CC(=O)n1nc2c(c1CC(C)C)C(=O)C(Nc1ccccc1)=CC2=O | 35.1% | 3.25% | 21% | 24.8% | 1.3% | 27.4% |
| NC1Nc2ccccc2NC1=O (centres undefined) | 4.85% | 10.2% | 3.4% | -3.15% | 6.4% | 0.05% |
| O=C1c2cccc3cc([N+](=O)[O-])cc(c23)C(=O)N1CC1CCCO1 (centres undefined) | 75.3% (active) | 15.8% | 30.6% | 18.1% | 26.1% | 3.15% |
| COc1ccc2[nH]c(=O)c(C(C)=O)c(O)c2c1 | 3% | 6.95% | 6.15% | 1.6% | 7.15% | 7.85% |
| O=S(=O)(O)c1ccc(O)c2ncccc12 | 20.2% | 16.4% | 23.6% | 21.4% | 12.1% | 25.9% |
| CCOC(=O)NC(=O)c1cn(CCN2CCN(C(=O)NCCCCCCNC(=O)N3CCN(CCn4cc(C(=O)NC(=O)OCC)c(=O)n(CCN(CC)CC)c4=O)CC3)CC2)c(=O)n(CCC(CC)CC)c1=O | -10.1% | 8.7% | -6.65% | -20.9% | 2.5% | -31.5% |
| OC1(c2ccc(C3(O)C(c4ccccc4)=C(c4ccccc4)C(c4ccccc4)=C3c3ccccc3)cc2)C(c2ccccc2)=C(c2ccccc2)C(c2ccccc2)=C1c1ccccc1 | 5.6% | -1.75% | -1.7% | -6.6% | -2.15% | 9.85% |
| CC1(O)CCC(O)CC1CC[N+](C)(C)[O-] (centres undefined) | 7.35% | 1.3% | 8.8% | 4.75% | 3.3% | 5.55% |
| CN(C)c1ccc(S(=O)(=O)c2ccc(N(C)C)c([N+](=O)[O-])c2)cc1[N+](=O)[O-] | 24% | -9.65% | -9.8% | 0.45% | 3.65% | -30.9% |
| Cc1n[nH]c(=S)n1NC=O | -12.3% | -6.3% | -4.7% | -20.2% | -4.95% | -15.8% |
| Nc1nc(N)nc(CNc2c(Br)cc(Br)cc2Br)n1 | 12% | 24.6% | 16.5% | -9.25% | -10.2% | 4.95% |
| CC1(C)CC(C(N)=O)C(=O)O1 (centres undefined) | -17.4% | -4.15% | -21.6% | -25.9% | 5.1% | -2.4% |
